The whole screen tested about 39,000 compounds, of which about 1,500 (3.8%) were called active. This excerpt belongs to a sample that is enriched for actives.
tested on: HSkMC (human skeletal muscle cells); test: cytotoxicity call (relative viability < 0.9); conditions: 10 µM

| SMILES | cytotoxicity call |
| --- | --- |
| C[C@@H]1CCCCO[C@@H](CN(C)C)[C@@H](C)CN([C@H](C)CO)C(=O)c2cc(NC(=O)Nc3ccc(C(F)(F)F)cc3)ccc2O1 | inactive |
| C[C@@H]1CCCCO[C@@H](CN(C)C(=O)Nc2ccc3c(c2)OCO3)[C@@H](C)CN([C@H](C)CO)C(=O)c2cc(NC(=O)NC3CCCCC3)ccc2O1 | inactive |
| C[C@@H]1CN([C@H](C)CO)S(=O)(=O)c2ccc(C#Cc3ccccc3)cc2O[C@@H]1CN(C)S(C)(=O)=O | inactive |
| C[C@@H]1CN([C@@H](C)CO)S(=O)(=O)c2ccc(C#CC(C)(C)O)cc2O[C@@H]1CN(C)Cc1ccc(F)cc1 | inactive |
| OC[C@H]1O[C@@H](n2cnc3c(NCc4ccco4)ncnc32)[C@H](O)[C@@H]1O | inactive |
| COC(=O)[C@@H](Cc1ccc(-n2cc(-c3ccc(C(=O)NO)s3)nn2)cc1)N1CC2=C[C@H](C3CC3)n3c(=O)n(C)c(=O)n3[C@@H]2[C@H]1[C@H](O)Cc1ccccc1 | inactive |
| C[C@H]1CN([C@@H](C)CO)C(=O)c2cc(NC(=O)C3CCCCC3)ccc2O[C@H]1CN(C)Cc1ccc(-c2ccccc2)cc1 | inactive |
| C[C@H](CO)N1C[C@H](C)[C@H](CN(C)Cc2ccc(C(F)(F)F)cc2)Oc2ccc(NC(=O)Nc3ccc(C(F)(F)F)cc3)cc2CC1=O | active |
| C[C@H]1CN([C@@H](C)CO)C(=O)c2cccc(NS(=O)(=O)c3ccc(F)cc3)c2O[C@H]1CN(C)C(=O)Nc1ccc(C(F)(F)F)cc1 | inactive |
| C[C@@H]1CN([C@H](C)CO)C(=O)c2cc(NS(=O)(=O)c3ccccc3)ccc2O[C@@H]1CN(C)Cc1ccc(-c2ccccc2)cc1 | inactive |
| C[C@H](CO)N1C[C@H](C)[C@@H](CN(C)Cc2ccc(-c3ccccc3)cc2)Oc2c(NC(=O)Nc3ccccc3)cccc2C1=O | inactive |
| COc1ccccc1C#Cc1ccc2c(c1)O[C@H](CN(C)Cc1ccncc1)[C@@H](C)CN([C@H](C)CO)S2(=O)=O | inactive |
| COc1ccc([Si](C)(C)[C@H]2[C@H](CCO)O[C@@]3(C(=O)N(Cc4cccc(N5C(=O)c6cccc7cccc5c67)c4)c4ccccc43)[C@@H]2C)cc1 | inactive |
| C[C@H](CO)N1C[C@H](C)[C@@H](CN(C)CC2CC2)OCCCC[C@H](C)Oc2ccc(NC(=O)Nc3ccc(C(F)(F)F)cc3)cc2C1=O | inactive |
| C[C@H](CO)N1C[C@H](C)[C@@H](CN(C)Cc2ccncc2)Oc2c(NC(=O)C3CCOCC3)cccc2C1=O | inactive |
| C[C@@H]1CN([C@H](C)CO)S(=O)(=O)c2ccc(C3=CCCC3)cc2O[C@H]1CN(C)C(=O)c1cnccn1 | inactive |
| C[C@@H]1CCCCO[C@@H](CN(C)S(C)(=O)=O)[C@@H](C)CN([C@@H](C)CO)C(=O)c2cc(NS(=O)(=O)c3ccccc3)ccc2O1 | inactive |
| C[C@@H]1CN([C@@H](C)CO)C(=O)c2cc(NS(=O)(=O)c3cn(C)cn3)ccc2O[C@@H](C)CCCCO[C@@H]1CN(C)C(=O)Nc1cccc2ccccc12 | active |
| COc1ccc(S(=O)(=O)N(C)C[C@H]2Oc3ccc(NC(=O)Nc4cccc5ccccc45)cc3C(=O)N([C@@H](C)CO)C[C@@H]2C)cc1 | inactive |
| C[C@H]1CN([C@@H](C)CO)C(=O)Cc2cc(NC(=O)Nc3ccc(C(F)(F)F)cc3)ccc2O[C@@H]1CN(C)CC1CCCCC1 | active |
| C[C@@H]1CN([C@H](C)CO)C(=O)c2cccc(NC(=O)Nc3ccc(C(F)(F)F)cc3)c2O[C@@H]1CN(C)C(=O)NC1CCCCC1 | active |
| COc1ccc(CN(C)C[C@@H]2OCCCC[C@@H](C)Oc3ccc(NC(=O)Nc4ccc(F)cc4)cc3C(=O)N([C@@H](C)CO)C[C@H]2C)cc1 | inactive |
| Cc1ccc(S(=O)(=O)Nc2ccc3c(c2)C(=O)N([C@H](C)CO)C[C@H](C)[C@@H](CN(C)C(=O)Cc2ccccc2)OCCCC[C@@H](C)O3)cc1 | inactive |
| C[C@H](CO)N1C[C@H](C)[C@H](CN(C)C(=O)Nc2ccc3c(c2)OCO3)Oc2c(NC(=O)Nc3ccc(C(F)(F)F)cc3)cccc2C1=O | inactive |
| CCCC(=O)Nc1ccc2c(c1)C(=O)N(C)C[C@H](OC)[C@@H](C)CN(S(=O)(=O)c1cn(C)cn1)[C@@H](C)CO2 | inactive |

| SMILES | cytotoxicity call |
| --- | --- |
| C[C@@H]1CN([C@@H](C)CO)C(=O)c2cc(NC(=O)Nc3ccc(C(F)(F)F)cc3)ccc2O[C@H]1CN(C)Cc1ccc2c(c1)OCO2 | active |
| COc1ncc(-c2nc(N3CCOCC3)nc3c(CN4CCC(C(C)(C)O)CC4)cc(F)cc23)cc1NS(C)(=O)=O | inactive |
| C[C@@H]1CN([C@H](C)CO)C(=O)c2cc(NC(=O)Nc3ccc(F)cc3)ccc2O[C@@H]1CN(C)Cc1ccc(Cl)c(Cl)c1 | inactive |
| C[C@H](CO)N1C[C@H](C)[C@@H](CN(C)Cc2ccc(-c3ccccc3)cc2)Oc2ccc(NC(=O)Nc3ccc(C(F)(F)F)cc3)cc2C1=O | active |
| Cc1cccnc1[C@@H](NC(=O)C1CCN(CCOc2ccc(Cl)cc2Cl)CC1)c1ccc(F)cc1 | inactive |
| C[C@H](CO)N1C[C@H](C)[C@@H](CN(C)Cc2ccc(Cl)c(Cl)c2)Oc2ccc(NC(=O)NC3CCCCC3)cc2CC1=O | inactive |
| COc1cccc2c1C(=O)c1c(O)c3c(c(O)c1C2=O)CC(O)(C(=O)CO)CC3OC1CC(N)C(O)C(C)O1.Cl (stereo not drawn) | inactive |
| C[C@@H]1CN([C@H](C)CO)C(=O)c2cccc(NC(=O)Nc3cccc4ccccc34)c2O[C@@H]1CN(C)C(=O)Nc1ccc(C(F)(F)F)cc1 | active |
| O=C1c2ccccc2C(=O)c2c1ccc(O)c2O | inactive |
| O=C(Nc1cc(Cl)cc(Cl)c1O)c1c(O)c(Cl)cc(Cl)c1Cl | inactive |
| CN(C)CCN1C[C@H]2OCCN(Cc3cnn(C)c3)[C@H]2C1 | inactive |
| COc1ccc(NC(=O)N(C)C[C@@H]2OCCCC[C@H](C)Oc3ccc(NC(=O)Nc4c(C)noc4C)cc3C(=O)N([C@@H](C)CO)C[C@H]2C)cc1 | inactive |
| Cc1c(C)c2ccc(O[C@@H]3O[C@H](CO)[C@H](O)[C@H](O)[C@H]3O)cc2oc1=O | inactive |
| CC1(C)OC2CC3C4CCC5=CC(=O)C=CC5(C)C4C(O)CC3(C)C2(C(=O)CO)O1 (stereo not drawn) | inactive |
| O=C(O)C1=CCCNC1 | inactive |
| O=C(N[C@@H](c1ccc(-c2ccccc2)cc1)c1cnccn1)C1CCN(Cc2cccc(C(F)(F)F)c2)CC1 | inactive |
| C[C@@H]1CN([C@@H](C)CO)C(=O)c2cc(NS(=O)(=O)c3ccc(F)cc3)ccc2O[C@@H](C)CCCCO[C@@H]1CN(C)S(=O)(=O)c1cn(C)cn1 | inactive |
| COc1ccc2c3c([nH]c2c1)[C@@H](CO)N(Cc1ccc(cc1)Cl)C[C@]13CCN(CC1)Cc1nccs1 | inactive |
| C[C@@H]1CN([C@H](C)CO)S(=O)(=O)c2ccc(-c3cncnc3)cc2O[C@@H]1CN(C)C(=O)C1CCCCC1 | inactive |
| C[C@@H]1CN([C@H](C)CO)C(=O)c2cc(NC(=O)Nc3ccc(C(F)(F)F)cc3)ccc2O[C@@H](C)CCCCO[C@@H]1CN(C)C(=O)Nc1cccc2ccccc12 | inactive |
| NC(=O)[C@H]1CCCCN1 | inactive |
| COc1ccc(NC(=O)Nc2ccc3c(c2)CC(=O)N([C@@H](C)CO)C[C@@H](C)[C@@H](CN(C)Cc2ccc(Oc4ccccc4)cc2)O3)cc1 | inactive |
| COc1ccc(C#Cc2ccc([C@H]3[C@H]4CN(S(=O)(=O)c5cn(C)cn5)CCCCN4[C@H]3CO)cc2)cc1 | inactive |
| CSc1ccc2c(c1)N(CCC1CCCCN1C)c1ccccc1S2.Cl (stereo not drawn) | inactive |
| COc1ccc(S(=O)(=O)N(C)C[C@@H]2OCCCC[C@H](C)Oc3ccc(NC(=O)Nc4ccc(C(F)(F)F)cc4)cc3C(=O)N([C@@H](C)CO)C[C@H]2C)cc1 | inactive |

| SMILES | cytotoxicity call |
| --- | --- |
| Cc1noc(C)c1S(=O)(=O)N(C)C[C@@H]1Oc2ccc(NC(=O)Cc3cn(C)c4ccccc34)cc2CC(=O)N([C@@H](C)CO)C[C@@H]1C | active |
| C[C@H]1CN([C@@H](C)CO)C(=O)c2cc(NC(=O)Cc3cn(C)c4ccccc34)ccc2O[C@@H]1CN(C)C(=O)Nc1cccc2ccccc12 | inactive |
| C[C@H](CO)N1C[C@H](C)[C@@H](CN(C)C(=O)NC2CCCCC2)Oc2c(NC(=O)Nc3cccc4ccccc34)cccc2C1=O | active |
| O=C(C[C@@H]1C[C@H]2c3cc(NC(=O)c4ccc5c(c4)OCO5)ccc3O[C@H]2[C@@H](CO)O1)NCc1ccc(Oc2ccccc2)cc1 | inactive |
| COc1ccc(S(=O)(=O)N(C)C[C@@H]2Oc3ccc(NC(=O)c4ccncc4)cc3CC(=O)N([C@H](C)CO)C[C@H]2C)cc1 | inactive |
| COc1ccc(C#Cc2cnc3c(c2)C(=O)N([C@H](C)CO)C[C@H](C)[C@@H](CN(C)C(=O)CC2CC2)O3)cc1 | inactive |
| C[C@@H]1CN([C@H](C)CO)C(=O)c2c(c3ccccc3n2C)-c2ccccc2CO[C@H]1CN(C)Cc1cccc(C(F)(F)F)c1 | inactive |
| C[C@@H]1CN([C@@H](C)CO)C(=O)Cc2cc(NC(=O)Nc3ccc(F)cc3)ccc2O[C@@H]1CN(C)Cc1ccc(Oc2ccccc2)cc1 | inactive |
| CO[C@@H]1CN(C)C(=O)c2ccc(NC(=O)Nc3cccc(F)c3)cc2OC[C@@H](C)N(C(=O)Nc2c(C)noc2C)C[C@@H]1C | inactive |
| COc1ccc(NC(=O)Nc2ccc3c(c2)C(=O)N([C@H](C)CO)C[C@@H](C)[C@H](CN(C)S(=O)(=O)c2c(C)noc2C)OCCCC[C@@H](C)O3)cc1 | inactive |
| C[C@@H]1CN([C@@H](C)CO)C(=O)c2cc(NS(=O)(=O)c3ccc(Cl)cc3)ccc2O[C@@H](C)CCCCO[C@@H]1CN(C)Cc1ccc(C(F)(F)F)cc1 | inactive |
| C[C@H](CO)N1C[C@H](C)[C@@H](CN(C)Cc2ccc(C(F)(F)F)cc2)Oc2c(NC(=O)Nc3ccc(F)cc3)cccc2C1=O | inactive |
| O=C(C[C@@H]1CC=CC[C@H](NC(=O)OCC2c3ccccc3-c3ccccc32)C(=O)OC[C@H](Cc2ccccc2)NC1=O)N[C@@H](CO)Cc1ccccc1 | inactive |
| CC(C)(Sc1cc(C(C)(C)C)c(O)c(C(C)(C)C)c1)Sc1cc(C(C)(C)C)c(OCC(=O)O)c(C(C)(C)C)c1 | active |
| Cc1ccc(S(=O)(=O)N2C[C@@H](O)COC[C@H]3O[C@H](CC(=O)NCc4cccc(C(F)(F)F)c4)CC[C@@H]32)cc1 | inactive |
| CN(c1c[nH]c(=O)[nH]c1=O)C1CCCCC1 | inactive |
| NCC[C@@H]1CC[C@@H](NC(=O)c2ccccc2F)[C@@H](CO)O1 | inactive |
| C[C@H](CO)N1C[C@H](C)[C@H](CN(C)C(=O)C2CCCCC2)OCCCC[C@H](C)Oc2ccc(NC(=O)Nc3ccc4c(c3)OCO4)cc2C1=O | inactive |
| Cc1ccc(S(=O)(=O)Nc2ccc3c(c2)CC(=O)N([C@@H](C)CO)C[C@H](C)[C@@H](CN(C)Cc2ccc(Oc4ccccc4)cc2)O3)cc1 | active |
| COc1ccc2c3c([nH]c2c1)[C@H](CO)N(Cc1ccc(cc1)Cl)C[C@]13CCN(CC1)Cc1ccccc1 | active |
| C[C@@H]1CN([C@H](C)CO)C(=O)c2cccc(NC(=O)Nc3ccccc3)c2O[C@H]1CN(C)Cc1ccc(-c2ccccc2)cc1 | active |
| O=C1C=CC(=O)N1c1ccc(O)cc1 | active |
| COc1ccc(-c2coc3cc(O)cc(OC)c3c2=O)cc1 | inactive |
